Values joined by “and” are separate entries in the source; they are usually repeats but may differ in a detail not shown here. Equal values may be shown once. The campaign covered roughly 400,000 compounds. About 2,100 (0.53%) were called active. Inconclusive results (about 14%) are left out. This is one part of a sample in which actives are shown more often than they occur. How the calls were made is not given here.
target: Ataxin-2 (Homo sapiens) (UniProt Q99700); assay: qHTS for Inhibitors of ATXN expression.; assay type: functional
Sequence (Q99700 whole entry): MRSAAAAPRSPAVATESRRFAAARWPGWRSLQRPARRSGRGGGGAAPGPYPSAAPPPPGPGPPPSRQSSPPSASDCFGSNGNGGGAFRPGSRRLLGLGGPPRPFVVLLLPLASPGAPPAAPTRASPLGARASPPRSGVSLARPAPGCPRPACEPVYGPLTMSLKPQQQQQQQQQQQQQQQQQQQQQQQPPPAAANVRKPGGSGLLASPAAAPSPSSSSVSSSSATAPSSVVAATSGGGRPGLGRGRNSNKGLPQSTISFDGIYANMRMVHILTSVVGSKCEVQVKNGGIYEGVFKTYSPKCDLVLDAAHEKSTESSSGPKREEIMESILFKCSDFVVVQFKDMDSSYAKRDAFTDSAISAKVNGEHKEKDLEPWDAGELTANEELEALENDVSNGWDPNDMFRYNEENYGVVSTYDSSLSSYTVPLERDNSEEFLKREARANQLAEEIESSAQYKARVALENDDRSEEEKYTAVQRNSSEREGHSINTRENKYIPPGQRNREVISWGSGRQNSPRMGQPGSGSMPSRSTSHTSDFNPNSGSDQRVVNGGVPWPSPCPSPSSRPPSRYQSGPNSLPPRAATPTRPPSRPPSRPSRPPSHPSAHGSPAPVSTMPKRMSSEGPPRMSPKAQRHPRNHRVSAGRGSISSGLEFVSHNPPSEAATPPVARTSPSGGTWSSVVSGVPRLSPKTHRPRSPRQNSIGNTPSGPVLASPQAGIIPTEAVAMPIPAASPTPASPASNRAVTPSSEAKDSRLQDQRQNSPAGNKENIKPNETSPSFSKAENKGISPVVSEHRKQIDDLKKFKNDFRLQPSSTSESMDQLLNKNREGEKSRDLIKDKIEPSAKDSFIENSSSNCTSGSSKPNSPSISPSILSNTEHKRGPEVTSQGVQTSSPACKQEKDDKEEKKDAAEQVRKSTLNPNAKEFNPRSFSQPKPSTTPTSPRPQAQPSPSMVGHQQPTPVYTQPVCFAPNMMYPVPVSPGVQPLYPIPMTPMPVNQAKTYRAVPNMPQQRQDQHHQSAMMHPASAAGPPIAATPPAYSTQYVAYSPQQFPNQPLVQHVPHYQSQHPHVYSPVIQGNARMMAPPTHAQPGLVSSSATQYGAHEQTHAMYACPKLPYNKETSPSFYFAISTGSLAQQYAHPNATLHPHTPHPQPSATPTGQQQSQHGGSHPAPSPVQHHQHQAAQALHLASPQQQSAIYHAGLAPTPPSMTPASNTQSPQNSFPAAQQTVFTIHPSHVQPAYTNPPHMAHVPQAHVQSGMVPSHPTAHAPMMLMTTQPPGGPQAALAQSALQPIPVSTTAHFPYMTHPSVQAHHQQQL

| Compound | Potency |
| --- | --- |
| Cc1nc(Nc2cccc(Cl)c2)c2oc3ccccc3c2n1 | inactive |
| COc1cc(C(=O)Nc2ccn(C)n2)ccc1OC(F)F | inactive |
| O=c1cc(CN2CCOCC2)c2cc(Cl)c(O)cc2o1 | inactive |
| O=C(N/N=C/c1sc(N2CCOCC2)nc1-c1ccccc1)c1ccc(O)cc1 | inactive |
| CC(C)CC(NS(=O)(=O)OCC(Cl)(Cl)Cl)c1ccccc1 (stereo not given) | 35.5 µM (active) |
| CC(=O)Nc1sc(C)c(C)c1C(=O)OCC(=O)NCc1ccc(Cl)cc1 | inactive |
| Cc1cc(C)c2c(CC(=O)O)c(C)[nH]c2c1 | inactive |
| CCCCCCn1c(=O)n2n(c1=O)[C@@H]1CN(S(=O)(=O)c3ccc(C)cc3)C[C@]1(O)[C@@H](OC(=O)NCc1ccccc1)C2 | 28.2 µM (active) |
| COc1ccccc1CNC(=O)c1cnn(-c2nccc(-c3cccs3)n2)c1C | inactive |
| O=C(Nc1cccc(C(F)(F)F)c1)C1CC(=O)N(Cc2ccco2)C1 (stereo not given) | inactive |
| CC(O)CNc1nc(NCc2ccccc2)c2cnn(C)c2n1 (stereo not given) | inactive |
| Cc1snc(SCC(=O)c2ccc(F)cc2)c1C#N | inactive |
| CC(C)NCCCCOc1cccc(Br)c1 | inactive |
| C=CCn1c(SCc2cccc(F)c2)nc2cc(C(=O)N3CCC(C(N)=O)CC3)ccc2c1=O | inactive |
| O=C(NC(=O)c1ccccc1Cl)C(=O)Nc1ccc(Cl)cc1 | inactive |
| COc1cccc(-c2sc3ccccc3c2-c2ccc(OCCN3CCCCC3)cc2)c1 | 28.2 µM (active) |
| COc1ccccc1CNC(=O)Cc1cc(O)nc(O)n1 | inactive |
| O=C(O)c1ccc(N/N=C/c2ccc(-c3cc(Cl)ccc3Cl)o2)cc1 | inactive |
| CCOC(=O)/C(C#N)=C1\CC2CCC1(C)C2(C)C (stereo not given) | inactive |
| Cc1ccc(NC(=O)CSc2nnc(-c3cc(C)on3)o2)cc1 | inactive |
| C[C@H]1CN([C@@H](C)CO)S(=O)(=O)c2ccc(Br)cc2O[C@@H]1CN(C)Cc1ccccc1 | 39.8 µM (active) |
| CCN(CC)CCOc1ccc(/C(=C(/Cl)c2ccccc2)c2ccccc2)cc1 | 35.5 µM (active) and 17.8 µM (active) |
| CC(C)(C)OC(=O)[C@H](Cc1ccccc1)NC(=O)c1[nH]cnc1C(=O)Nc1ccc(Cl)cc1 | 39.8 µM (active) |
| COc1ccc([N+](=O)[O-])c(OC)c1C(=O)NC(=O)Nc1c(F)cc(F)cc1F | inactive |
| Cc1ccc(S(=O)(=O)Oc2ccc(C3C4=C(CCCC4=O)N(CCC(=O)O)C4=C3C(=O)CCC4)cc2Cl)cc1 | inactive |

| Compound | Potency |
| --- | --- |
| Cc1cc(-c2nc(-c3ccncc3)no2)ccc1[N+](=O)[O-] | inactive |
| COc1ccc2c(c1)c(=O)oc1cc(O)ccc12 | inactive |
| CCC(C)n1c(=N)c(C(=O)NC2CCCCC2)cc2c(=O)n3cc(C)ccc3nc21 (stereo not given) | inactive |
| COc1ccc(C)cc1N(C(=O)c1ccccc1F)c1nc2ccccc2s1 | inactive |
| N#C/C(=C\c1c(Oc2ccccc2Cl)nc2ccccn2c1=O)C(=O)NC1CCS(=O)(=O)C1 (stereo not given) | inactive |
| COc1cc(OC)c(-c2cc(C(=O)NCc3ccc(F)cc3)c3c(-c4ccccc4)[nH]nc3n2)cc1OC | 44.7 µM (active) |
| CC(C)c1ccc(/C=C2\Oc3c(ccc(O)c3CN3CCN(C)CC3)C2=O)cc1 | inactive |
| Cc1cc(N2CCN(C)CC2)nc2ccc(NC(S)=NCCN3CCc4ccccc4C3)cc12 | 28.2 µM (active) |
| Cc1cc(C)c2nc3nc(C)c(C)cc3c(N)c2c1 | inactive |
| CCCCN(C)Cc1cc(=O)oc2cc3c(cc12)CCCC3 | inactive |
| COCCCNc1nc2c(-c3cccc(C)c3)nnn2c2ccccc12 | inactive |
| CCCN(C(=O)c1cccc(S(=O)(=O)N2CCCc3ccccc32)c1)C1CCS(=O)(=O)C1 (stereo not given) | inactive |
| Cc1[nH]c2ccccc2c1/C=C/C(=O)c1ccncc1 | inactive |
| CCCCCCCCOC(=O)c1cc([N+](=O)[O-])c(Sc2[nH]cnc3ncnc2-3)c([N+](=O)[O-])c1 | 22.4 µM (active) |
| O=C(O)CCSc1nnc(CNc2ccc(Cl)cc2)n1Cc1ccccc1 | inactive |
| CC1=CC(=O)C(Sc2ccc(C)cc2)=CC1=O | inactive |
| O=C(Oc1cccc2cccnc12)c1cccc(N2C(=O)C3C4CCC(C4)C3C2=O)c1 (stereo not given) | inactive |
| O=S(=O)(CCSc1nc2ccccc2o1)c1nc2ccccc2s1 | 15.8 µM (active) |
| CC1CCc2nc(/C(C#N)=C/c3ccncc3)sc2C1 (stereo not given) | inactive |
| Oc1ccccc1C1=NN(c2ccccc2)C(c2ccccc2)C1 (stereo not given) | inactive |
| CCOc1ccc(C2c3c(-c4ccc(C)cc4)n[nH]c3C(=O)N2c2ccc(Cl)cc2)cc1 (stereo not given) | 39.8 µM (active) |
| OC[C@@H]1[C@@H](c2ccc(F)cc2)C(c2cccc(Cl)c2)=NN1c1ccccc1 | inactive |
| COc1cc(/C=C(\C#N)c2nc3ccccc3[nH]2)ccc1OCc1ccc(F)cc1 | inactive |
| CCN1CCN(Cc2c(O)ccc3c2O/C(=C\c2ccc(C)cc2)C3=O)CC1 | inactive |
| CC1CC(C)(C)N=C(S)N1CCC(=O)N1CCN(c2ccccc2)CC1 (stereo not given) | inactive |

| Compound | Potency |
| --- | --- |
| Cc1ccc2[nH]c3c(c2c1)CN(C(=O)CN1CCCCC1)CC3 | inactive |
| CCCCCCc1cc2cc(-c3nnc(-c4ccccc4)o3)c(=O)oc2cc1O | inactive |
| CN1CCN(/C=N/c2nc3ccccc3nc2N2CCCC2)CC1 | inactive |
| O=C1C=C(NCCc2ccccc2)C2(CCCCC2)O1 | inactive |
| Cc1cc(=O)oc2c3c4c(cc12)OCCN4CCC3 | inactive |
| CC(=O)OCCCCCCCCCCC[N+]1(C)CCCCC1 | inactive |
| COc1ccc(C2=Nc3nc(-c4ccccc4)cn3C(c3ccc(OC)cc3)C2)cc1 (stereo not given) | inactive |
| CC1CCC(NC(=O)c2nn(C)c3c2CS(=O)(=O)c2ccccc2-3)CC1 (stereo not given) | 39.8 µM (active) |
| O=C(N[C@@H](Cc1ccccc1)C(=O)OCc1ccccc1)c1ccco1 | inactive |
| COc1cccc(NC(=O)C(=O)NCC2CCCN2S(=O)(=O)c2cccs2)c1 (stereo not given) | inactive |
| NC(Cc1ccc(C(F)(F)F)cc1)c1csc(NC(=O)Nc2ccccc2Cc2ccccc2)n1 (stereo not given) | 35.5 µM (active) |
| COc1ccc(Cn2c(C)nc3ccc([N+](=O)[O-])cc3c2=O)cc1 | inactive |
| Cc1cccc(OCCn2c(NC(=O)c3ccco3)nc3ccccc32)c1 | 39.8 µM (active) |
| Nc1c(S(=O)(=O)c2ccccc2)c2nc3ccccc3nc2n1C1CC1 | inactive |
| CC[C@H](CO)Oc1cc(NCc2cccc(N)c2)c2ncn(C(C)C)c2c1 | 31.6 µM (active) |
| CCCCN1CCc2c1nc1ccc(Br)cc1c2N | 31.6 µM (active) |
| N=c1c(C(=O)NC2CCCCC2)cc2c(=O)n3ccccc3nc2n1Cc1ccccc1 | inactive |
| Cc1ccc(-c2noc(CN(C(=O)c3ccc4c(c3)OCO4)C(C)C)n2)cc1 | inactive |
| O=CN(c1ccccc1)c1ccc2ccccc2c1 | inactive |
| CC(=O)Nc1ccc2nc3c(=O)n(C)c(=O)n(C)c3nc2c1 | inactive |
| Cc1cc2nc(-c3ccco3)c(Cc3ccccc3C(F)(F)F)n2c(C)c1Br | 39.8 µM (active) |
| N#Cc1c(N)n(CCNC(=O)c2cccs2)c2nc3ccccc3nc12 | inactive |
| O=C1/C(=C/c2ccccc2Cl)SC(=S)N1CCCC(=O)N(CCO)c1ccccc1 | 31.6 µM (active) |
| CC(C)Cc1cc(C(=O)N2CCC(N3CCC(C(=O)N4CCCC4)CC3)CC2)[nH]n1 | inactive |
| Cc1ccccc1N(CC(=O)NC(C)(C)C)C(=O)CCC(=O)Nc1nccs1 | inactive |

| Compound | Potency |
| --- | --- |
| COc1cccc(/C=C/c2nc(C#N)c(NC3CCCCC3)o2)c1 | inactive |
| O=C1C(=O)c2ccccc2C(O)=C1CCCCl | 25.1 µM (active) |
| COc1ccc(Br)cc1C(C[N+](=O)[O-])c1c(N)n(C)c(=O)n(C)c1=O (stereo not given) | 17.8 µM (active) |
| O=C(CCN1C(=O)/C(=C/c2ccc(F)cc2)SC1=S)Nc1cccnc1 | inactive |
| CCOC(=O)c1cc2c(=O)n3ccccc3nc2n(CCCOC)/c1=N\C(C)=O | inactive |
| Cc1ccc(N2C(=O)c3[nH]nc(-c4ccc(Cl)cc4)c3C2c2ccc(F)cc2)cc1 (stereo not given) | 39.8 µM (active) |
| COC(=O)C1=C(C)N(Cc2ccccc2)C(NCc2ccccc2)=N[C@H]1c1cccc(F)c1 | 31.6 µM (active) |
| Cc1ccc(C(=O)OCC(=O)Nc2nc(-c3ccccc3)cs2)cc1NC(=O)c1ccco1 | inactive |
| Cc1nn(C)c(C)c1CCC(=O)N1CCCC(Nc2ccc(C(C)C)cc2)C1 (stereo not given) | 39.8 µM (active) |
| COc1cc(C(=O)OCc2ccc(C)cc2)cc(NC(=O)c2cccs2)c1OC | inactive |
| CN1CCN(C(=O)/C=C/c2ccc([N+](=O)[O-])o2)CC1 | 8.91 µM (active) |
| CC1=CC(C)(C)Nc2ccc(OC(=O)CCN3C(=O)c4ccccc4C3=O)cc21 | 25.1 µM (active) |
| CCOC(=O)C1=Nc2ccccc2C1=[N+]=[N-] | 39.8 µM (active) |
| O=[N+]([O-])c1ccc(NN=Cc2ccccc2O)nc1 | 20 µM (active) |
| Oc1c(Cl)cc(Cl)cc1/C=N\c1cc(C(F)(F)F)ccc1N1CCc2ccccc2C1 | inactive |
| O=C(NC1CCCCCC1)c1cc2c(=O)n3ccccc3nc2s1 | inactive |
| Cc1ccc(-c2ccc(/C=N\NC(=O)c3cc4c(ccc5ccccc54)o3)o2)cc1[N+](=O)[O-] | 37.7 µM (active) |
| O=C(Cn1ncc(Cl)c(Cl)c1=O)NC1CCCCC1 | 28.2 µM (active) |
| CC(NC(=O)CNC(=O)C(Cc1ccccc1)NC(=O)OCc1ccccc1)C(N)=O (stereo not given) | inactive |
| CCSc1ccc(-c2nn(-c3ccccc3)cc2/C=C(/C#N)C(=O)NCCCOC)cc1 | inactive |
| Nc1nc(-c2ccc(Cl)cc2)c(N=Nc2ccc(S(=O)(=O)N3CCOCC3)cc2)s1 | 29.9 µM (active) |
| CN(C)C(=O)COc1ccc2c(-c3ccccc3)cc(=O)oc2c1 | inactive |
| CCN=C(S)N(CCc1c(C)[nH]c2ccc(C)cc12)Cc1cccnc1 | inactive |
| CCOc1ccc(-c2nnn(CCC#N)n2)cc1OC | inactive |
| O=C(NCc1ccccc1Cl)c1ccc2c(=O)n(CC3CCCO3)c(=S)[nH]c2c1 (stereo not given) | inactive |

Source: ChEMBL document CHEMBL1201862, “PubChem BioAssay data set” (2004)
